NALP1 inh: blocks the NALP1 inflammasome reconstituted in yeast. S. cerevisiae NALP1/ASC/caspase-1 growth, X-gal OD620, 72 h. inhibition, % at 10 µM. actives 0.61% (n = 280,000). AID 2071; in the data active = inhibition mostly above about 24%, no sharp cut-off; inactive = mostly below about 32%
tim23-1 inh: growth inhibitors of tim23-1 mutant yeast. S. cerevisiae tim23-1 growth, BacTiter-Glo luminescence, 24 h. inhibition, % at 20 µM. actives 1.3% (n = 330,000);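 active = growth inhibition of the mutant yeast at or above 50%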;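 also: temperature-sensitive mutant grown at 25 °C; plate controls were DMSO-treated mutant yeast for no effect and medium wells lacking yeast for full effect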
NLRP3 yeast inh: blocks the NALP3 inflammasome reconstituted in yeast. Yeast reconstituted NLRP3/ASC/caspase-1, beta-gal luminescence, 24 h. inhibition, % at 10 µM. actives 0.39% (n = 330,000). AID 2825;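 active = inhibition of 50% or more; inactive = inhibition below 50%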;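 also: plate controls were induced DMSO wells for no effect and uninduced yeast grown without galactose for full effect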
V-ATPase pH: regulators of yeast V-ATPase proton transport. S. cerevisiae, pHLuorin cytosolic pH fluorescence. response, % at 10 µM. actives 0.37% (n = 350,000). AID 504577; in the data active = response mostly above about 7.3%, no sharp cut-off; inactive = mostly below about 5.4%; also: actives read high
tim10-1 inh: growth inhibitors of tim10-1 mutant yeast | inhibition, % at 20 µM | AID 463190 | S. cerevisiae tim10-1 ts strain growth, BacTiter-Glo, 24 h | actives 2.2% (n = 330,000);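 active = inhibition of at least 40%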;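 also: mutant grown at 25 °C; 0% = DMSO wells with yeast and 100% = wells holding no yeast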
TIM10 inh: inhibits growth of TIM10 yeast strain | S. cerevisiae TIM10 strain growth, BacTiter-Glo luminescence, 24 h | inhibition, % at 10 µM | actives 1.4% (n = 330,000) | AID 463195;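 active = inhibition of 40% or more at the single tested concentration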;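 also: wild-type TIM10 isogenic control strain grown at permissive 25 °C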
tim10-1 confirm: tim10-1 yeast growth inhibition, confirmed | shares compounds with tim10-1 inh | S. cerevisiae tim10-1 ts strain growth, BacTiter-Glo, 24 h | AID 463213 | actives 56% (n = 7,400) | inhibition, % at 20 µM;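 active = inhibition of yeast growth at or above a set limit in either of two repeat tests at 20 µM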;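 also: tim10-1 mutant grown at permissive 25 °C to find synthetic lethal compounds; 0% = DMSO yeast wells and 100% = medium wells without yeast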
Starred values were filed as active, the others as inactive. This is a sample that favours compounds with a hit; in the whole collection about 4.2% have one here.

What do the screens show for `CC(Oc1ccc(Cl)cc1)C(=O)N(C)CC(=O)Nc1ccc(N2CCOCC2)cc1` (centres undefined)?
NALP1 inh: 20; tim23-1 inh: -14; NLRP3 yeast inh: 13; V-ATPase pH: -2; tim10-1 inh: -4; TIM10 inh: -1

How did CCC1CCCCN1c1nc(-c2ccncc2)nc2ccccc12 (centres undefined) do in these assays?
NALP1 inh: 0; tim23-1 inh: 43; NLRP3 yeast inh: 1; V-ATPase pH: 3; tim10-1 inh: 50*; TIM10 inh: 27; tim10-1 confirm: 38*

What do the screens show for `O=C(CSc1nnc(COc2ccccc2)n1-c1ccccc1)c1ccccc1`?
NALP1 inh: -1; tim23-1 inh: 26; NLRP3 yeast inh: -5; V-ATPase pH: -1; tim10-1 inh: 40*; TIM10 inh: 0; tim10-1 confirm: 14

How did CN1CCN(c2cc(N3CCc4ccccc4C3)c(F)cc2[N+](=O)[O-])CC1 do in these assays?
NALP1 inh: 20; tim23-1 inh: 34; NLRP3 yeast inh: 15; V-ATPase pH: -3; tim10-1 inh: 48*; TIM10 inh: 30; tim10-1 confirm: 39*

Results for CCOc1cccc(/C=N/NS(=O)(=O)c2ccc(C)c([N+](=O)[O-])c2)c1O ?
NALP1 inh: 9; tim23-1 inh: 3; NLRP3 yeast inh: 13; V-ATPase pH: 6; tim10-1 inh: 7; TIM10 inh: -3

How did Nc1cc(Cl)ccc1Oc1ccc2ccccc2c1 do in these assays?
NALP1 inh: -2; tim23-1 inh: 28; NLRP3 yeast inh: 18; V-ATPase pH: 16*; tim10-1 inh: 61*; TIM10 inh: 9; tim10-1 confirm: 57*

What do the screens show for `O=C(c1sc2ccccc2c1Cl)N1CCN(c2ccccc2F)CC1`?
NALP1 inh: 11; tim23-1 inh: 30; NLRP3 yeast inh: 8; V-ATPase pH: 1; tim10-1 inh: 42*; TIM10 inh: 3; tim10-1 confirm: 28

What do the screens show for `C[C@H](CO)N1C[C@H](C)[C@@H](CN(C)C(=O)Cc2ccccc2)OCCCC[C@H](C)Oc2ccc(NC(=O)NC3CCCCC3)cc2C1=O`?
V-ATPase pH: 2

Results for COc1ccccc1OCC(=O)Nc1ccc(S(=O)(=O)N2CCCCCC2)cc1 ?
NALP1 inh: -20; tim23-1 inh: 31; NLRP3 yeast inh: 4; V-ATPase pH: -3; tim10-1 inh: 31; TIM10 inh: 31

Results for COc1ccc(C2C=C(C34CC5CC(CC(C5)C3)C4)NC(=S)N2)cc1 (centres undefined) ?
NALP1 inh: 41; tim23-1 inh: 35; NLRP3 yeast inh: 13; V-ATPase pH: -2; tim10-1 inh: 43*; TIM10 inh: 22; tim10-1 confirm: 30

What do the screens show for `COc1ccccc1-n1cc2c([N+](=O)[O-])cc([N+](=O)[O-])cc2n1`?
NALP1 inh: 9; tim23-1 inh: 45; NLRP3 yeast inh: 18; V-ATPase pH: 7; tim10-1 inh: 49*; TIM10 inh: 31; tim10-1 confirm: 38*

Results for O=S(=O)(NCCN1CCOCC1)c1cccs1 ?
NALP1 inh: 12; tim23-1 inh: -12; NLRP3 yeast inh: 6; V-ATPase pH: -3; tim10-1 inh: 2; TIM10 inh: -6

What do the screens show for `Cc1[nH]nc2c(=S)[nH]c(=O)[nH]c12`?
V-ATPase pH: -1

How did COc1ccc(-c2onc(C)c2-c2cnn(-c3ccccc3)c2)c(O)c1C do in these assays?
NALP1 inh: -2; tim23-1 inh: 38; NLRP3 yeast inh: 8; V-ATPase pH: -1; tim10-1 inh: 19; TIM10 inh: 24

What do the screens show for `Clc1ccc(C2CC(c3cccs3)n3ncnc3N2)c(Cl)c1` (centres undefined)?
NALP1 inh: 5; tim23-1 inh: 45; NLRP3 yeast inh: 0; V-ATPase pH: 2; tim10-1 inh: 41*; TIM10 inh: 34; tim10-1 confirm: 25

How did CCN1CCN(C(=O)c2cc3cc4cc(OC)ccc4nc3s2)CC1 do in these assays?
NALP1 inh: -1; tim23-1 inh: 5; NLRP3 yeast inh: 16; V-ATPase pH: -2; tim10-1 inh: 6; TIM10 inh: -6

How did CCCCCCCCS(=O)c1sc2nc3c(cc2c1N)CCCC3 (centres undefined) do in these assays?
tim23-1 inh: 43; NLRP3 yeast inh: 3; V-ATPase pH: 0; tim10-1 inh: 42*; TIM10 inh: 28; tim10-1 confirm: 50*

Results for Cc1ccc(-c2cc(C(=O)O)n[nH]2)s1 ?
NALP1 inh: -16; tim23-1 inh: 1; NLRP3 yeast inh: 13; V-ATPase pH: -1; tim10-1 inh: 1; TIM10 inh: 24

Results for Cc1ccc(NC(=O)CN2C(=O)S/C(=C\C(=O)Nc3ccc(Cl)cc3)C2=O)cc1 ?
NALP1 inh: 8; V-ATPase pH: 2

Results for COc1ccc(Cl)cc1NC(=O)C(OC)c1ccccc1 (centres undefined) ?
NALP1 inh: 12; tim23-1 inh: 15; NLRP3 yeast inh: 16; V-ATPase pH: 3; tim10-1 inh: -10; TIM10 inh: 8

Results for CCCc1ccc2oc(C(=O)N(C)Cc3ccn[nH]3)c(C)c2c1 ?
NALP1 inh: 13; tim23-1 inh: 22; NLRP3 yeast inh: 30; V-ATPase pH: 0; tim10-1 inh: 30; TIM10 inh: -8

What do the screens show for `COCC1CCN(C(=O)c2cc(COc3ccc4c(c3)CCCC4)on2)C1` (centres undefined)?
NALP1 inh: 27*; tim23-1 inh: 24; NLRP3 yeast inh: 29; V-ATPase pH: -5; tim10-1 inh: 40*; TIM10 inh: 12; tim10-1 confirm: 20

What do the screens show for `Cc1cc(C(F)(F)F)n(-c2nc(C(=O)N/N=C/c3ccc(F)cc3)cs2)n1`?
NALP1 inh: 9; tim23-1 inh: 12; NLRP3 yeast inh: 21; V-ATPase pH: -2; tim10-1 inh: 42*; TIM10 inh: 15; tim10-1 confirm: 20

How did Cc1ccc(C(=O)Nc2ccc(-c3csc(C)n3)cc2)cc1 do in these assays?
NALP1 inh: 24; tim23-1 inh: -14; NLRP3 yeast inh: 21; V-ATPase pH: 1; tim10-1 inh: -8; TIM10 inh: 23

How did Cc1ccc(S(=O)(=O)N/N=C\c2cc([N+](=O)[O-])ccc2Cl)cc1 do in these assays?
NALP1 inh: 41; tim23-1 inh: 37; NLRP3 yeast inh: 10; V-ATPase pH: 1; tim10-1 inh: 46*; TIM10 inh: 22; tim10-1 confirm: 32*

How did COc1ccc2c(c1OC)C(=O)N1N=C(c3ccc(Cl)cc3)CC21 (centres undefined) do in these assays?
NALP1 inh: 27; tim23-1 inh: 39; NLRP3 yeast inh: 34; V-ATPase pH: -3; tim10-1 inh: 46*; TIM10 inh: 31; tim10-1 confirm: 33*

What do the screens show for `CCSc1nnc(NC(=O)c2cc(C)nc3ccccc23)s1`?
NALP1 inh: 22; tim23-1 inh: -4; NLRP3 yeast inh: 21; V-ATPase pH: 2; tim10-1 inh: 19; TIM10 inh: 3

Source: PubChem BioAssay (several laboratories)
